In PubChem BioAssay (EPA / NIEHS):
The source made the active and inactive calls. Rule for the calls: active = hit-call score of the fitted dose curve at least 0.9, where 1 is the maximum; inactive = score below 0.9.

Experiments:
[1] = ATG_CRE_CIS: Attagene CIS-FACTORIAL HepG2 Assay for human cAMP Responsive Element (CRE) binding protein 3 (AID 2282926); details: HepG2 CRE cis-reporter, Attagene multiplexed mRNA; actives raise or lower the signal
Method in brief: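 We dosed HepG2 cells bearing multiple cis-promoter reporter units for 24 h and measured reporter mRNA by RT-PCR with capillary electrophoresis detection. Bidirectional concentration-response fitting used DMSO as negative control.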

[2] = target: CCAAT/enhancer-binding protein beta (Homo sapiens) (UniProt P17676); experiment: ATG_C_EBP_CIS: Attagene CIS-FACTORIAL HepG2 Assay for human CCAAT/Enhancer Binding Protein (C/EBP) beta (AID 2282927); details: HepG2 Attagene cis-factorial transcription factor reporter; actives raise or lower the signal
Method in brief: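 RT-PCR/capillary electrophoresis fluorescence of reporter mRNA, 24 h post-dose, in HepG2 cells carrying transfected cis-promoter reporter units. Bidirectional curve fitting against DMSO baseline captures gain or loss of signal.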

[3] = ATG_CMV_CIS: Attagene CIS-FACTORIAL HepG2 Assay for human CMV (Internal Marker) (AID 2282928); details: HepG2 CMV promoter reporter, transcription factor profiling; actives raise or lower the signal;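 note: endpoint acts as a background internal control marker rather than a target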
Method in brief: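 Endogenous transcription factor activity read in HepG2 via transfected cis-promoter reporter units. After 24 h dosing, reporter mRNA measured by RT-PCR/capillary electrophoresis; gain or loss of signal fit relative to DMSO.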

[4] = ATG_DR4_LXR_CIS: Attagene CIS-FACTORIAL HepG2 Assay for human Liver X Receptor (LXR), DR4 submotif (AID 2282929); details: HepG2 Attagene DR4 cis-reporter, mRNA transcription; actives raise or lower the signal
Method in brief: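 HepG2 cells transiently transfected with cis-promoter-driven multiplexed reporter units (DR4 element) were dosed for 24 h. Reporter mRNA was quantified by RT-PCR, fluorescent primer extension, HpaI digestion and capillary electrophoresis; bidirectional fitting versus DMSO baseline.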

[5] = target: Aryl hydrocarbon receptor (Homo sapiens) (UniProt P35869); experiment: ATG_Ahr_CIS: Attagene CIS-FACTORIAL HepG2 Assay for human Aryl Hydrocarbon Receptor (Ahr) (AID 2282930); details: HepG2 AhR cis-factorial reporter transcription; actives raise or lower the signal
Method in brief: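 HepG2 cells transiently transfected with cis-element-driven multiplexed reporter transcription units; endogenous transcription factor activity measured as reporter mRNA 24 h after dosing. RT-PCR, 6-FAM labelling, HpaI digestion, capillary electrophoresis; bidirectional fitting versus DMSO baseline.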

[6] = ATG_AP_1_CIS: Attagene CIS-FACTORIAL HepG2 Assay for human Activator Protein 1 (AP-1) (AID 2282931); details: HepG2 Attagene cis-factorial AP-1 reporter mRNA; actives raise or lower the signal
Method in brief: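 HepG2 cells transiently transfected with cis-element-driven multiplex reporter units; 24 h compound exposure. Reporter mRNA quantified by RT-PCR, FAM-labelled fragments resolved by capillary electrophoresis; bidirectional fit versus DMSO baseline.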

[7] = ATG_AP_2_CIS: Attagene CIS-FACTORIAL HepG2 Assay for human Activator Protein 2 (AP-2) (AID 2282932); details: HepG2 AP-2 cis-reporter, Attagene transcription factor profiling; actives raise or lower the signal
Method in brief: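 HepG2 cells were transiently transfected with multiple cis-promoter reporter transcription units and dosed for 24 h. Reporter mRNA was measured by RT-PCR with capillary electrophoresis fluorescence; bidirectional fits relative to DMSO baseline.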

[8] = ATG_BRE_CIS: Attagene CIS-FACTORIAL HepG2 Assay for human Bone Morphogenetic Protein (BMP) Response Element (BRE) (AID 2282933); details: HepG2 BMP response element reporter, Attagene transcription factor profiling; actives raise or lower the signal
Method in brief: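 Endogenous transcription factor activity at a BMP response element was monitored in transfected HepG2 cells 24 h after dosing. Fluorescent RT-PCR products were resolved by capillary electrophoresis, and activity was fitted in both directions versus DMSO.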

[9] = target: Retinoic acid receptor alpha (Homo sapiens) (UniProt P10276); experiment: ATG_DR5_RAR_CIS: Attagene CIS-FACTORIAL HepG2 Assay for human Retinoic Acid Receptor Alpha (RARE), DR5 submotif (AID 2282934); details: HepG2 Attagene cis-factorial RARE DR5 reporter, mRNA; actives raise or lower the signal
Method in brief: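 HepG2 cells transiently transfected with multiplexed reporter units under cis (DR5 RARE) promoters, so endogenous transcription factor activity is measured. After 24 h compound exposure, reporter mRNA is quantified by RT-PCR with fluorescent labelling and capillary electrophoresis; bidirectional fitting versus DMSO.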

[10] = target: Transcription factor E2F1 (Homo sapiens) (UniProt Q01094); experiment: ATG_E2F_CIS: Attagene CIS-FACTORIAL HepG2 Assay for human E2F Transcription Factor 1 (AID 2282935); details: HepG2 Attagene cis-reporter, E2F reporter RNA transcripts; actives raise or lower the signal
Method in brief: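 HepG2 cells transiently transfected with multiplexed cis-element reporter units, dosed for 24 h. Reporter mRNA measured by RT-PCR, 6-FAM primer-extension labeling, HpaI digestion and capillary electrophoresis; bidirectional fit versus DMSO baseline.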

[11] = ATG_E_Box_CIS: Attagene CIS-FACTORIAL HepG2 Assay for human Enhancer Box (E-box) (AID 2282936); details: HepG2 E-box cis-reporter transcription, actives raise or lower the signal
Method in brief: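 HepG2 cells transiently transfected with multiplexed cis-element reporter units sensing endogenous transcription factor activity; 24 h compound exposure. Reporter mRNA measured by RT-PCR, 6-FAM primer extension, HpaI digestion and capillary electrophoresis; bidirectional fit versus DMSO.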

[12] = ATG_M_61_CIS: Attagene CIS-FACTORIAL HepG2 Assay for M61 Transcription Factor (Internal Marker) (AID 2282937); details: HepG2 Attagene CIS-FACTORIAL M61 internal marker reporter; actives raise or lower the signal
Method in brief: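 HepG2 cells transiently transfected with cis-element-driven multiple reporter transcription units, dosed for 24 h. Reporter mRNA measured by RT-PCR, 6-FAM primer-extension labelling, HpaI digestion and capillary electrophoresis; bidirectional fit versus DMSO baseline.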

[13] = ATG_EGR_CIS: Attagene CIS-FACTORIAL HepG2 Assay for human Early Growth Response 1 (EGR1) (AID 2282938); details: HepG2 Attagene CIS-FACTORIAL EGR reporter mRNA; actives raise or lower the signal
Method in brief: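 HepG2 cells transiently transfected with cis-promoter-driven multiplexed reporter transcription units; reporter mRNA measured 24 h after compound dosing by RT-PCR, 6-FAM primer extension, HpaI digestion and capillary electrophoresis. Bidirectional fit versus DMSO baseline.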

[14] = ATG_M_19_CIS: Attagene CIS-FACTORIAL HepG2 Assay for M19 Transcription Factor (Internal Marker) (AID 2282939); details: HepG2 Attagene CIS-FACTORIAL M19 internal marker reporter; actives raise or lower the signal
Method in brief: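 Background-control endpoint from a multiplexed HepG2 reporter panel. Cells carrying cis-regulated reporter constructs are treated 24 h, then reporter transcripts are amplified, fluorescently labelled and sized by capillary electrophoresis. DMSO defines baseline.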

[15] = ATG_Ets_CIS: Attagene CIS-FACTORIAL HepG2 Assay for human Erythroblast Transformation Specific (ETS) (AID 2282941); details: HepG2 ETS cis-reporter transcription, actives raise or lower the signal
Method in brief: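 Steps: transfect HepG2 with multiple reporter units; treat compound 24 h; isolate RNA, DNase-treat, reverse-transcribe; PCR-amplify, label with 6-FAM, digest with HpaI; separate by capillary electrophoresis. Activity fitted both directions versus DMSO.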

[16] = ATG_FoxO_CIS: Attagene CIS-FACTORIAL HepG2 Assay for human Forkhead box O (FoxO) (AID 2282943); details: HepG2 Attagene cis-reporter, FoxO element, mRNA; actives raise or lower the signal
Method in brief: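 HepG2 cells transiently transfected with cis-promoter-driven multiple reporter transcription units; 24 h after chemical dosing, reporter mRNA quantified by RT-PCR, fluorescent primer extension, HpaI digestion and capillary electrophoresis. Bidirectional fitting versus DMSO baseline.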

[17] = ATG_GATA_CIS: Attagene CIS-FACTORIAL HepG2 Assay for human GATA Binding Protein (AID 2282944); details: HepG2 GATA cis-element reporter, Attagene multiplex mRNA; actives raise or lower the signal
Method in brief: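 Endogenous transcription factor activity was captured through cis-promoter-driven reporters in transfected HepG2 cells. After 24 h exposure, reporter transcripts were quantified by RT-PCR with fluorescent capillary electrophoresis, and responses fitted both directions against DMSO.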

[18] = ATG_GLI_CIS: Attagene CIS-FACTORIAL HepG2 Assay for human Zinc Finger Protein GLI1 (AID 2282945); details: HepG2, Attagene cis-factorial reporter mRNA, GLI element; actives raise or lower the signal
Method in brief: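 HepG2 cells transiently transfected with cis-promoter multiplexed reporter units report endogenous transcription factor activity. After 24 h chemical exposure, reporter mRNA was quantified by RT-PCR, 6-FAM labelling, HpaI digestion and capillary electrophoresis, with bidirectional fitting against DMSO.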

[19] = target: Hepatocyte nuclear factor 3-beta (Homo sapiens) (UniProt Q9Y261); experiment: ATG_FoxA2_CIS: Attagene CIS-FACTORIAL HepG2 Assay for human Forkhead box A2 (FOXA2) (AID 2282942); details: HepG2 cis-reporter transcription factor activity, 24 h; actives raise or lower the signal
Method in brief: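 HepG2 cells transiently transfected with multiple cis-regulated reporter transcription units, dosed for 24 h. Reporter mRNA measured by RT-PCR, 6-FAM labelling, HpaI digestion and capillary electrophoresis; bidirectional fitting against DMSO baseline.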

Measured: AC50

Aryl hydrocarbon receptor (Homo sapiens), sequence (P35869 whole entry, looked up): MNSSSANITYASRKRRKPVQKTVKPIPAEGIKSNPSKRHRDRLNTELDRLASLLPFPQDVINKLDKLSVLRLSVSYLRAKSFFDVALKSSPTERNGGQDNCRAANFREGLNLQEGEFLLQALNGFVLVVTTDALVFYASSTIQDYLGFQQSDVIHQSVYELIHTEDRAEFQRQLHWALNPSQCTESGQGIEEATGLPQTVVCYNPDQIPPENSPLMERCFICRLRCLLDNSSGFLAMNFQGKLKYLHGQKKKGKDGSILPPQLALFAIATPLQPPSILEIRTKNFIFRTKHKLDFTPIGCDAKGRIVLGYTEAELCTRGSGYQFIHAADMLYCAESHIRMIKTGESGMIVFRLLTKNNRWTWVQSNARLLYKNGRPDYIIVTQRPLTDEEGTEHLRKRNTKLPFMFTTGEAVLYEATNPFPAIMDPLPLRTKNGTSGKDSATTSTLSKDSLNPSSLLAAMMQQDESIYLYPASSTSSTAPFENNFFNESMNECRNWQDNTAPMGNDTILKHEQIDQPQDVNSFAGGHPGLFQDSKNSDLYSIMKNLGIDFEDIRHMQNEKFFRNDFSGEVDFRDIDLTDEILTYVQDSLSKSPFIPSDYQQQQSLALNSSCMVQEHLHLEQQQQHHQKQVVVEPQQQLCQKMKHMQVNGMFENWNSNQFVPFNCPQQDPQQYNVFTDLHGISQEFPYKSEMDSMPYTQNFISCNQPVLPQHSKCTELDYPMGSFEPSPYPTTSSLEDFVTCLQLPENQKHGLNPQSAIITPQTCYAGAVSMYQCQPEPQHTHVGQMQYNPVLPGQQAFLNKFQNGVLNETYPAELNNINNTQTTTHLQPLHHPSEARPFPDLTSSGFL
Hepatocyte nuclear factor 3-beta (Homo sapiens), sequence (Q9Y261 whole entry, looked up): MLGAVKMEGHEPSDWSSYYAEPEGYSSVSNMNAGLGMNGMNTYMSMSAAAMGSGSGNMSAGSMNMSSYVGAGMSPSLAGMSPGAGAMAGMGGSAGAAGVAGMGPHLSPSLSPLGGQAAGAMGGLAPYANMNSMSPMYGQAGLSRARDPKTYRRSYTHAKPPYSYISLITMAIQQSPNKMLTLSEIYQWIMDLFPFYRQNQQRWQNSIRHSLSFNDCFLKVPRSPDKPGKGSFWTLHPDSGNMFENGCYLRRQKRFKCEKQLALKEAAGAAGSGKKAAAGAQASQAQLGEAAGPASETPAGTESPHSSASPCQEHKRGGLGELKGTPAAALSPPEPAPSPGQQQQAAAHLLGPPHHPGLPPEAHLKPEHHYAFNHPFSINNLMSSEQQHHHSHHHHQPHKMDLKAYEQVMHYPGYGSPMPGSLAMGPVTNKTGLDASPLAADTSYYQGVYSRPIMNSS
Transcription factor E2F1 (Homo sapiens), sequence (Q01094 whole entry, looked up): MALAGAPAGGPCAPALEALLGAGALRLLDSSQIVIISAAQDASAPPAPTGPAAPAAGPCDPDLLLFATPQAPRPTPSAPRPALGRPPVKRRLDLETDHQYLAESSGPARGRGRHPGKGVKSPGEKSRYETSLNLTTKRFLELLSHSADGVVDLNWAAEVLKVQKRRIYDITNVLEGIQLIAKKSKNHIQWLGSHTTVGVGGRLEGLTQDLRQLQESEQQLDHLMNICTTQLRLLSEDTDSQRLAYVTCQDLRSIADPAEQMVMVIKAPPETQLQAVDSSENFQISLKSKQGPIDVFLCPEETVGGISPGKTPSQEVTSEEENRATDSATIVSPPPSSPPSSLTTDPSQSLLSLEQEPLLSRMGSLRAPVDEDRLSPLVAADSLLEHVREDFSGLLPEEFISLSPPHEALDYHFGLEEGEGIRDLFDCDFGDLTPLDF
Retinoic acid receptor alpha (Homo sapiens), sequence (P10276 whole entry, looked up): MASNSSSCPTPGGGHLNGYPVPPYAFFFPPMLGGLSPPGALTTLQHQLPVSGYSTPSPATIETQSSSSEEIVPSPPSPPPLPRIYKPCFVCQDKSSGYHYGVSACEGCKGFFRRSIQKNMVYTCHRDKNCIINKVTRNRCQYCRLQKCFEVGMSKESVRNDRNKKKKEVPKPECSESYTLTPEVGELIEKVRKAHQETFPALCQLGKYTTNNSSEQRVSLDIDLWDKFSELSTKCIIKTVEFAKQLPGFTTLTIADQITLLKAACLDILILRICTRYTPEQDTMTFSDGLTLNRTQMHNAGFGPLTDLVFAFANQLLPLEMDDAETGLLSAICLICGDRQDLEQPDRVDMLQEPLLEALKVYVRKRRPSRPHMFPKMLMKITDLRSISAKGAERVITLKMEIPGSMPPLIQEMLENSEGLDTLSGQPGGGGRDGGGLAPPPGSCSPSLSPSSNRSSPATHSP
CCAAT/enhancer-binding protein beta (Homo sapiens), sequence (P17676 whole entry, looked up): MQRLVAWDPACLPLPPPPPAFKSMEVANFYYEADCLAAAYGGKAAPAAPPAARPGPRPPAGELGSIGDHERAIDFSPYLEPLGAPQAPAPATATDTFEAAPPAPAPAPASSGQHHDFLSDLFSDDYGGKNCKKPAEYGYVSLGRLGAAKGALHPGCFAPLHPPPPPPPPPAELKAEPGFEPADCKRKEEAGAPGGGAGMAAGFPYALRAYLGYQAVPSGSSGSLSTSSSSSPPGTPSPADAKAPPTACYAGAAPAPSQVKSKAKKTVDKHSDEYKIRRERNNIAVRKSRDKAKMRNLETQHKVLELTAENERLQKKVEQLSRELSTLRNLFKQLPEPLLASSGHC

CC(=O)O[C@H]1C[C@@H]2CC[C@@]1(C)C2(C)C
inactive: [1] | [2] | [3] | [4] | [5] | [6] | [7] | [8] | [9] | [10] | [11] | [12] | [13] | [14] | [15] | [16] | [17] | [18]

CCOC(=O)COC(=O)c1cc(Oc2ccc(C(F)(F)F)cc2Cl)ccc1[N+](=O)[O-]
active: [4] 35.5 µM
inactive: [1] | [2] | [3] | [5] | [6] | [7] | [8] | [9] | [10] | [11] | [12] | [13] | [14] | [15] | [19] | [16] | [18]

CCCCCCCCCCCCCC(=O)OCC(O)CO (centres undefined)
inactive: [1] | [2] | [3] | [4] | [5] | [6] | [7] | [8] | [9] | [10] | [11] | [12] | [13] | [14] | [15] | [19] | [16] | [17] | [18]

CCCC(=O)OC(C)(C)Cc1ccccc1
inactive: [1] | [2] | [3] | [4] | [6] | [7] | [8] | [9] | [10] | [11] | [12] | [13] | [14] | [15] | [16] | [17] | [18]
active: [5] 72.8 µM

CC(C)(C)CC(C)(C)c1ccc(OCCOCC[N+](C)(C)Cc2ccccc2)cc1
active: [3] 14.8 µM | [4] 8.35 µM | [6] 8.35 µM | [11] 12.3 µM
inactive: [1] | [2] | [5] | [7] | [8] | [9] | [10] | [12] | [13] | [14] | [15] | [19] | [16] | [17] | [18]

OCc1cccc(Oc2ccccc2)c1
inactive: [1] | [2] | [3] | [4] | [5] | [6] | [7] | [8] | [9] | [10] | [11] | [12] | [13] | [14] | [15] | [19] | [16] | [17] | [18]

OCCOCCN1CCN(C2=Nc3ccccc3Sc3ccccc32)CC1
active: [3] 135 µM | [5] 113 µM
inactive: [1] | [2] | [4] | [6] | [7] | [8] | [9] | [10] | [11] | [12] | [13] | [14] | [15] | [16] | [17] | [18]
